# Rows were chosen to be rich in hits. Some 2.6% of all compounds tested hit in one or more screens of this group.
# Cruzain inh noDet – qHTS Assay for Promiscuous and Specific Inhibitors of Cruzain (without detergent) | Potency, µM, for inactives: max response, negative = inhibition, most hits filed as inhibitors | hit rate 2.3% among 200,000 | purified cruzain, Z-FR-AMC fluorescence, no detergent | Cruzipain (Trypanosoma cruzi), P25779 | AID 1476, 2009;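 further: plate controls were enzyme without inhibitor for no effect and buffer without enzyme for full effect; nearly all actives have a fitted effect of over 40% in size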
# Target sequence (P25779 123-467 limits assumed): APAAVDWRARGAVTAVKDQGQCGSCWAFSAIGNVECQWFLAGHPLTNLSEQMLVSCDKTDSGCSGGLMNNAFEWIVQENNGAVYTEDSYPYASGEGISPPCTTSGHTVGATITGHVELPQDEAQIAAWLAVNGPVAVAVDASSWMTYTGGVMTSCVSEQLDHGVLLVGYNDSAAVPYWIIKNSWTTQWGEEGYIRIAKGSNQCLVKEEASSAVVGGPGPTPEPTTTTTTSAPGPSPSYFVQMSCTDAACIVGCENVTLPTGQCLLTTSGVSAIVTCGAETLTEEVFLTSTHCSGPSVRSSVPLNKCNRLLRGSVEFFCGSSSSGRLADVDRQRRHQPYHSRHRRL
#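 Purified cruzain at 1.5 nM, pre-incubated 15 min with compound at room temperature in 100 mM sodium acetate pH 5.5, 5 mM DTT, 0.00005% Triton X-100. Reaction started with 2 uM Z-FR-AMC; AMC fluorescence increase over 60 s gives rate.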
# Cruzain Triton – qHTS Assay for Promiscuous and Specific Inhibitors of Cruzain (with detergent). purified cruzain, Z-FR-AMC fluorescence, 0.01% Triton. hit rate 0.43% among 200,000. AID 1478, 2009. Potency, µM, inactives show max response, negative = inhibition, usual class: inhibitors. Cruzipain (Trypanosoma cruzi), P25779;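 further: plate controls were neutral wells for no effect and buffer without enzyme for full effect; nearly all actives have a fitted effect of over 40% in size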
#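 Sodium acetate buffer (100 mM, pH 5.5) containing 5 mM DTT and 0.01% Triton X-100 hosted 1.5 nM cruzain and test compound for 15 min at room temperature. Cleavage of 2 uM Z-FR-AMC was then tracked by fluorescence.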
# Numbers without * were called inactive; ? = inconclusive; ! = a repeat was not active. The call rests on the fitted dose curve; in most records, active means well fitted curve in the direction sought with a large enough effect; inconclusive means small, poorly fitted or top-dose-only effect, or another doubt; inactive means no such curve, though single readings can be large; an effect the other way counts as inactive or inconclusive. Potency means the concentration at half of the fitted maximal effect.
SMILES,Cruzain inh noDet,Cruzain Triton
COc1ccc(Nc2ncnc3c2cnn3-c2cc(Cl)ccc2C)cc1OC,-7%,-4%
O=C(N/N=C/C=C/c1ccccc1)c1cc2c(ccc3ccccc32)o1,10µM*,?
CCOC(=O)c1c(NC(=O)Nc2cccc(Cl)c2)sc(C)c1C,25µM*,0%
CC(C(=O)NCc1ccc(Cl)cc1)n1ccc2cc(S(=O)(=O)N3CCCC3)ccc21 (stereo unspecified),-24%,-5%
CCOC(=O)c1ccccc1NC(=O)CN1CCCN(Cc2cc(C)ccc2C)S1(=O)=O,10%,-2%
CCCN(CCC)C(=O)Cn1c(=O)n(-c2cccc(OC)c2)c(=O)c2c3c(sc21)CCCC3,-9%,-4%
CCCCn1cnc2cc(NCc3ccccc3Cl)ccc21,-18%,-21%
CC(C)CC(C(=O)OCC(=O)Nc1cccc(Cl)c1)N1C(=O)C2CC=CCC2C1=O (stereo unspecified),-19%,14µM*
C/C(=N/NC(N)=S)c1ccccc1[N+](=O)[O-],13µM*,16µM*
COc1cccc(COC(=O)c2ccc(-c3nnn(Cc4ccccc4)n3)cc2)c1,3%,4%
CC(C)=CCc1c2c(c3occ(-c4ccc(O)c(O)c4)c(=O)c3c1O)C=CC(C)(C)O2,25µM*!,-1%
CCc1nc2ccccc2n1CCCCOc1ccccc1C,12%,-7%
COc1cccc(-c2ccc3ncnc(N4CCOCC4)c3c2)c1,-4%,1%
Nc1ccc2nc(-c3ccc(O)cc3)sc2c1,?,106%
Cc1ccc(C(=O)COC(=O)C(Cc2c[nH]c3ccccc23)NC(=O)c2ccc(C(C)(C)C)cc2)cc1 (stereo unspecified),10µM*,2%
Cn1cc(S(=O)(=O)CC(=O)Nc2ccc3c(c2)OCCO3)c2ccccc21,1%,8%
Cc1nc(N2CCN(S(=O)(=O)c3ccc(F)cc3)CC2)c2c(C)c(C)sc2n1,-12%,-3%
O=C(Nc1ccccc1F)c1nc(S(=O)(=O)Cc2ccccc2F)ncc1Cl,-11%,-7%
Cc1ccc(CNC(=O)c2nn(C)c3c2CSc2ccc(C)cc2-3)cc1,20µM*,-3%
COc1ccc(/C=N/NC(=O)c2cccc([N+](=O)[O-])c2)cc1OC(=O)c1ccccc1,25µM*,-1%
CC(C)c1ccc(N2C(=O)CC(Sc3ncn[nH]3)C2=O)cc1 (stereo unspecified),4µM*,4%
Cn1cc(/C=C2/SC(=O)N(c3ccccc3)C2=O)c2ccccc21,?,1%
CC(C)CCNC(=O)CCCOc1ccccc1,0%,4%
N#Cc1nc(-c2ccc(COc3ccccc3)o2)oc1NCc1ccccc1,-24%,-4%
COc1ccc(NC(=O)/C(C#N)=C/c2cc(C)n(-c3ccc(F)cc3)c2C)cc1,-15%,0%
SMILES,Cruzain inh noDet,Cruzain Triton
O=C(Cc1ccsc1)NCC(c1ccco1)N1CCCCC1 (stereo unspecified),9%,1%
Cc1ccc(NC(=O)Cn2c(/C=C/c3ccccc3)nc3ccccc32)cc1C,16µM*,-12%
O=C(CSc1ccc(Cl)cc1)Nc1ccc(N2CCN(C(=O)c3ccco3)CC2)cc1,-10%,-1%
CC(C)(C)c1ccc(C(=O)NCC(=O)OCC(=O)Nc2ccccc2[N+](=O)[O-])cc1,5%,-6%
CCCCSCCCNC(=O)c1cn(C)c2ccc(S(=O)(=O)N3CCCCCC3)cc2c1=O,-11%,-3%
O=C(CSc1cn(CC(=O)N2CCCC2)c2ccccc12)Nc1ccc(Cl)cc1,-13%,-4%
COc1ccccc1NC(=O)N1CCC(CN2CCc3ccccc3C2)CC1,6%,0%
CC(=O)NCCC(=O)Nc1cccc(S(=O)(=O)N(C)c2ccccc2)c1,-4%,1%
O=S(=O)(c1ccccc1)c1nc(-c2cccs2)oc1SCc1ccccc1F,16%,-6%
O=C(COC(=O)C(Cc1c[nH]c2ccccc12)NC(=O)c1ccc(Br)cc1)c1ccc(Cl)cc1 (stereo unspecified),?,-1%
CC(=O)Nc1nc2ccccc2n1CCOc1ccccc1,-7%,0%
CCOc1ccc(-c2nn(-c3ccccc3)cc2C2NC(=O)NC(C)=C2C(=O)OC(C)C)cc1 (stereo unspecified),7%,-13%
FC(F)(F)c1cnc(-c2cnc3c(-c4ccc(Cl)cc4)cnn3c2)c(Cl)c1,10µM*,5%
CCc1ccc(-n2c(C)nnc2SCc2nc(-c3ccc(OC)cc3)no2)cc1,24%,-7%
CCOC(=O)c1sc(N2C(=O)c3oc4ccc(C)cc4c(=O)c3C2c2ccccc2F)nc1C (stereo unspecified),6%,-1%
COCCCNC(=O)C1CCN(c2cc(C)nc3c(-c4ccc(OC)c(OC)c4)c(C)nn23)CC1,17%,1%
CCOC(=O)c1c(NC(=O)Nc2ccc(Cl)cc2)sc(C)c1C,25µM*,-1%
O=[N+]([O-])c1ccc(C2Oc3ccccc3C3CC(c4ccccc4)=NN32)s1 (stereo unspecified),16µM*,-11%
CC(C)(C)c1nnc(NC(=O)c2cc(-c3ccccc3)nc3ccccc23)s1,-28%,-3%
O=C(Nc1nc2ccc(F)cc2s1)C1CCN(S(=O)(=O)c2cc([N+](=O)[O-])ccc2Cl)CC1,10µM*,-8%
Cc1ccc(CNC(=O)CCCCCn2c(=O)c3sccc3n(CC(=O)Nc3c(C)cc(C)cc3C)c2=O)cc1,-7%,-2%
CC(NC(=O)c1ccc2c(c1)CCN2S(=O)(=O)c1ccc(Cl)cc1)c1ccccc1 (stereo unspecified),2%,0%
CCOc1ccc(NC(=O)c2cccc(N3CCCS3(=O)=O)c2)cc1,5%,2%
O=C(COc1ccccc1)N(Cc1ccccc1)c1nc(-c2ccccc2)cs1,?,6%
O=C(CSc1nc(Cc2ccccc2)nc2ccccc12)Nc1nc2c(s1)CCCC2,25µM*,-9%
SMILES,Cruzain inh noDet,Cruzain Triton
COc1cc(/C=C2/SC(=S)N(CC(=O)Nc3nc4ccccc4s3)C2=O)cc(OC)c1OC,13µM*,-4%
Cc1cc(NC(=O)COC(=O)[C@H](Cc2c[nH]c3ccccc23)NC(=O)c2ccc(F)cc2)no1,?,14µM*
COc1ccc(/C=N/NC(=O)c2cccc([N+](=O)[O-])c2)cc1OC(=O)c1ccc(C)cc1,-20%,8%
O=C(CCC(=O)OCC(=O)c1ccc([N+](=O)[O-])cc1)NC1CCCCC1,2%,-4%
COc1ccc(C2/C=C\CC(NC(=O)OCC3c4ccccc4-c4ccccc43)CC(=O)N2Cc2cccc(F)c2)cc1 (stereo unspecified),?,1%
O=S(=O)(c1ccc(-c2nnc(SCc3nnc(-c4ccccc4)o3)o2)cc1)N1CCCC1,?,0%
O=C(Nc1ccc(Cl)c(-c2nc3ccccc3o2)c1)c1ccc(-c2cccc([N+](=O)[O-])c2)o1,-27%,-3%
COC(=O)c1ccc(-n2c(C)cc(-c3csc(NC(=O)c4ccc(S(=O)(=O)N(C)C)cc4)n3)c2C)cc1,4µM*,-2%
Cc1ccccc1OCC(=O)NCCC(=O)O,1%,1%
N#Cc1c(NCCN)nc(-c2ccco2)c2c1CCCC2,25µM*,-7%
O=C(Nc1nnc(SCc2ccc(Cl)cc2)s1)c1ccco1,?,6%
CCOc1ccccc1C(=O)NCc1ccc2c(c1)CCN2C(=O)c1ccccc1,12%,1%
CCc1ccccc1NC(=O)CSc1nnc([C@@H](N)Cc2ccccc2)o1,10µM*,10µM*
CC(/C=N/NC(=O)Cc1cccs1)=C\c1ccccc1,-9%,-5%
O=[N+]([O-])c1cc(-n2cnnn2)ccc1N1CCC(Cc2ccccc2)CC1,25µM*,-5%
Cc1cccc(C(=O)Nc2ccccc2C(=O)OCC(=O)Nc2ccc(C#N)cc2)c1,32µM*,-5%
Cc1ccc(S(=O)(=O)ON2C(=O)c3ccccc3C2=O)c(C)c1,16µM*,13µM*

# Screening data as filed in PubChem BioAssay.
